According to the supplement of paper PMC10849652:
The full data set covers some 7,900 targets. This sample favours those with a hit. About 0.6% of all pairs of compound and target were hits.

compound: COC1=CC=C(C=C1)CN2C=CC3=C2C=C(C=C3)C(=O)NO; assay: log2 fold change, soluble protein after heating vs DMSO (PISA); higher = thermal stabilisation; K562 cells, 10 uM, 30 min; active = over 0.2 and 3.5 SD of the protein, either way, in both replicates (recomputed)
Procedure, shortened: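 Soluble protein was defined as the supernatant after 21,000xg for 90 min. It came from K562 cells at 2×10^6 cells/mL given 10 μM compound for 30 min, heated in aliquots for 3 min across 48°C-58°C, pooled, and extracted in PBS with 0.5% NP-40 at 4°C, and was quantified by TMTpro 16plex LC-MS/MS with equalised channel sums. Thermal stability against control samples, from duplicates, is reported as log2 fold change.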

UniProt O60566, sequence (O60566 whole entry, looked up): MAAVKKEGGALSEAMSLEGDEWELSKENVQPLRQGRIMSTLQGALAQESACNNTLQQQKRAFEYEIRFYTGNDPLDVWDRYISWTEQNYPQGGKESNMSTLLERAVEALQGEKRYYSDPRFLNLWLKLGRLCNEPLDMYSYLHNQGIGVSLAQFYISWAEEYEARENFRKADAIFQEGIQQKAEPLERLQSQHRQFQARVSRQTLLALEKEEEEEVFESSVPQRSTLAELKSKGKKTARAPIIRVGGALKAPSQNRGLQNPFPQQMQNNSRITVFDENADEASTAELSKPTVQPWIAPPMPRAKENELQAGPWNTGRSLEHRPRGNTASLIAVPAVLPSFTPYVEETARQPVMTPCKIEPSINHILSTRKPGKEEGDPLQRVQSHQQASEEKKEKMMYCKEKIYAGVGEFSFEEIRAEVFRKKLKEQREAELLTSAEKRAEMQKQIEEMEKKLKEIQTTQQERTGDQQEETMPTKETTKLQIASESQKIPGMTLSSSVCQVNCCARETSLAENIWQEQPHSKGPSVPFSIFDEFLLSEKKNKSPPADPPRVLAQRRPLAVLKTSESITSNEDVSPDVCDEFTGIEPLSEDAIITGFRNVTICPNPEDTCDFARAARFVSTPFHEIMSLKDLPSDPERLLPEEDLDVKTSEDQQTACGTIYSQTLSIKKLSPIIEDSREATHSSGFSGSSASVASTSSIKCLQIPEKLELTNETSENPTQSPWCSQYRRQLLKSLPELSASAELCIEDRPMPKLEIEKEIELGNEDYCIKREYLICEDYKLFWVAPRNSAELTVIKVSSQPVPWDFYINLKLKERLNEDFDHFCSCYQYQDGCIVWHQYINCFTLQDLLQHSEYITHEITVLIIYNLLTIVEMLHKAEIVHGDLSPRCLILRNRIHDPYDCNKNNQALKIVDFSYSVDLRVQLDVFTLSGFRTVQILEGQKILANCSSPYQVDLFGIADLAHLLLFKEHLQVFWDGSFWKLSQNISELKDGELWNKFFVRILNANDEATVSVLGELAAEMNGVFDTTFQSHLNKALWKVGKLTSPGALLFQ
UniProt Q9UBL3, sequence (Q9UBL3 whole entry, looked up): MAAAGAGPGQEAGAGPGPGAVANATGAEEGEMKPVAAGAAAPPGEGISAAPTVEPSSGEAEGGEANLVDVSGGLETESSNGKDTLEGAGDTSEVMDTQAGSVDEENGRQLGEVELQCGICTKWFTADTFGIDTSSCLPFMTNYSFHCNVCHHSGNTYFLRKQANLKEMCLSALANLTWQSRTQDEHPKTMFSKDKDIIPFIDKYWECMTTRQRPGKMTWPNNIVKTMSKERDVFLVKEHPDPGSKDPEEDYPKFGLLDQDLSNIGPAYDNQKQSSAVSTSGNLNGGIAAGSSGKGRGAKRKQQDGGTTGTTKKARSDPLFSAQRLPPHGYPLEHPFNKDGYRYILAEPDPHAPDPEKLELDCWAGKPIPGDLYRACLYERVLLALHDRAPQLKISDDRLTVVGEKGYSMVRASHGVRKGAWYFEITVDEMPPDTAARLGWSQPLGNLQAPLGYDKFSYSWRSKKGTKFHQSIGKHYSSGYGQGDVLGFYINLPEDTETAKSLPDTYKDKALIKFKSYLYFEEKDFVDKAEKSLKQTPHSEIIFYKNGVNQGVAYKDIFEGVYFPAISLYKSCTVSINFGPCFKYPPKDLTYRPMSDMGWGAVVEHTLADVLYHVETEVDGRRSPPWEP
UniProt Q93050, sequence (Q93050 whole entry, looked up): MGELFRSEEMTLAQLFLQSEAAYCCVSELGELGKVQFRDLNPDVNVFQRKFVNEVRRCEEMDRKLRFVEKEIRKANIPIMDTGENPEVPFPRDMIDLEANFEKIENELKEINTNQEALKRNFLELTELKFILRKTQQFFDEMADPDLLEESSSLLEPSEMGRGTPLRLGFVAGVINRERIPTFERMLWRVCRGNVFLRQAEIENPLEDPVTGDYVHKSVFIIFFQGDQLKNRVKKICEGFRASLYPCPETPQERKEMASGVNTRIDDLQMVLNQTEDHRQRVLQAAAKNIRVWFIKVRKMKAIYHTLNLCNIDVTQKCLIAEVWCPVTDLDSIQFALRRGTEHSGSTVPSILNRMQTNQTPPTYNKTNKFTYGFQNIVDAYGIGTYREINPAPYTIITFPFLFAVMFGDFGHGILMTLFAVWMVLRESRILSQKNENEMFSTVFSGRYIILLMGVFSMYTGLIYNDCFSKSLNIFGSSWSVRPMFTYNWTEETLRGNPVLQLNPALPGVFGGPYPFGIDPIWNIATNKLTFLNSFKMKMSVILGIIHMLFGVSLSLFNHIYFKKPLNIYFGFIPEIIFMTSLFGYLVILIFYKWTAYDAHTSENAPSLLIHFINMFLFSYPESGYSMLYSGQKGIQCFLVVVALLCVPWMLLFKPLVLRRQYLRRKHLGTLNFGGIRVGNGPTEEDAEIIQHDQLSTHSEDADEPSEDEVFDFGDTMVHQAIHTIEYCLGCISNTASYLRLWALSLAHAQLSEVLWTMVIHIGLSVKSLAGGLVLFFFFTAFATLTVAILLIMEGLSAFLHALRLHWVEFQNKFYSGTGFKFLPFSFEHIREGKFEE
UniProt Q9UKV3, sequence (Q9UKV3 whole entry, looked up): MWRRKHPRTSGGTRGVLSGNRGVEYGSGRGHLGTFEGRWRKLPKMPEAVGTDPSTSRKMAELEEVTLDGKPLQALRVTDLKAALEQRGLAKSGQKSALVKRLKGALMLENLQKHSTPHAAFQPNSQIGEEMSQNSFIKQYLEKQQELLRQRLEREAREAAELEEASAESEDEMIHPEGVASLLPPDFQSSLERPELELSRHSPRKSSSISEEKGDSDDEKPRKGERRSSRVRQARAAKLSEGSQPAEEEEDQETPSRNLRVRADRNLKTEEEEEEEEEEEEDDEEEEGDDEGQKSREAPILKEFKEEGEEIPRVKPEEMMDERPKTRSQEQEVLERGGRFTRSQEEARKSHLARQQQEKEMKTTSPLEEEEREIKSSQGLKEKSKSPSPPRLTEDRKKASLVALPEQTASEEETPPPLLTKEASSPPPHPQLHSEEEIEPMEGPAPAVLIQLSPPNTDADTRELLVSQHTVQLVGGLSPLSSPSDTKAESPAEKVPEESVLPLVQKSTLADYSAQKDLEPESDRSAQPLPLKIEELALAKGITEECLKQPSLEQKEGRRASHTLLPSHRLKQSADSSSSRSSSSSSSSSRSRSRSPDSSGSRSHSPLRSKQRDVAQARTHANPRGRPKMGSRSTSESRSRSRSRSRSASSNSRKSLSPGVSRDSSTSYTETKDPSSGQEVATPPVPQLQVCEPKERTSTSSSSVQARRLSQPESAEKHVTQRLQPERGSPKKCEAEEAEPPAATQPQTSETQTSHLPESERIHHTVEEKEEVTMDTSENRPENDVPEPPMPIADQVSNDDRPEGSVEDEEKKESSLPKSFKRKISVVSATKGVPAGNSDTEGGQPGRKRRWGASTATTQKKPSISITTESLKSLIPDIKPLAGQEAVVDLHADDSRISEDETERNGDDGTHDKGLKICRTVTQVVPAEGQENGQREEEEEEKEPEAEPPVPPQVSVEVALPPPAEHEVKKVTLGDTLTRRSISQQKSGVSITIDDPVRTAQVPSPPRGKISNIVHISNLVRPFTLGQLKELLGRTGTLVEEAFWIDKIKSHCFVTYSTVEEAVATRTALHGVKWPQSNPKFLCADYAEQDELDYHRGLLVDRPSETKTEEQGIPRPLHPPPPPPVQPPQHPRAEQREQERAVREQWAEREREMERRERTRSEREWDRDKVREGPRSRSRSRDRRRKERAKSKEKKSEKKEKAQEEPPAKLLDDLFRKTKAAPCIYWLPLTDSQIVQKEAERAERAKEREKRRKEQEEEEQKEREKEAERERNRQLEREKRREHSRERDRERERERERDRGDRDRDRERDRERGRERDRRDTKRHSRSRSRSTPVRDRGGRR
UniProt P30043, sequence (P30043 whole entry, looked up): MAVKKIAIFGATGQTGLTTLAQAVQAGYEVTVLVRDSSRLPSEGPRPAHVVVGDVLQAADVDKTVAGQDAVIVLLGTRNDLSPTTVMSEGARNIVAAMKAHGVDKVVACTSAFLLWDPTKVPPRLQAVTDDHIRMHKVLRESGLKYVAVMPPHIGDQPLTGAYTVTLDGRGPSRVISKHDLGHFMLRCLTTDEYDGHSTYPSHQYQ
UniProt Q9UHQ4, sequence (Q9UHQ4 whole entry, looked up): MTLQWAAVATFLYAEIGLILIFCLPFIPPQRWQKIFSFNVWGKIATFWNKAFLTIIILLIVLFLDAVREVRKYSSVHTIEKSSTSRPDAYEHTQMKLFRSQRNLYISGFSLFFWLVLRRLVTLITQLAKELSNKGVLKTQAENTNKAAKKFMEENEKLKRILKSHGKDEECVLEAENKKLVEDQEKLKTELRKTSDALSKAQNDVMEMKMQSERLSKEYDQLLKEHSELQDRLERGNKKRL
UniProt Q99943, sequence (Q99943 whole entry, looked up): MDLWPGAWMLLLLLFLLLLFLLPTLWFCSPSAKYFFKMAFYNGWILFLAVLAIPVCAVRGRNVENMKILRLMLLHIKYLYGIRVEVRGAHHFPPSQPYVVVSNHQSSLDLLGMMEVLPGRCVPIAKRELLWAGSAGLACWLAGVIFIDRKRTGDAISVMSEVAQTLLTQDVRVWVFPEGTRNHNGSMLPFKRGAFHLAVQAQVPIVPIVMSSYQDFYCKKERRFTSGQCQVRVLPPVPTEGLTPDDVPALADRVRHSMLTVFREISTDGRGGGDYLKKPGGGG
UniProt P36405, sequence (P36405 whole entry, looked up): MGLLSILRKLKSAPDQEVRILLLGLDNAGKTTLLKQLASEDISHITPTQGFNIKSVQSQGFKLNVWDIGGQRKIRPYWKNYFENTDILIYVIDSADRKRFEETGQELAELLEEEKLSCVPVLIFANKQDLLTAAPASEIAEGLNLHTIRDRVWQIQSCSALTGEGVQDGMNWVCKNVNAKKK
UniProt Q10589, sequence (Q10589 whole entry, looked up): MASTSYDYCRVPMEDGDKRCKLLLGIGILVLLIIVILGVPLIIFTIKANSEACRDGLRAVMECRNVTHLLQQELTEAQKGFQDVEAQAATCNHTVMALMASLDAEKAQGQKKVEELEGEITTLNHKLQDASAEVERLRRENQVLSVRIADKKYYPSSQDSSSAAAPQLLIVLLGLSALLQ

Target	log2 fold change
BLVRB (UniProt P30043)	0.113 (inactive)
ARL3 (UniProt P36405)	0 (inactive)
AGRN (UniProt O00468)	-0.068 (inactive)
AARS2 (UniProt Q5JTZ9)	-0.053 (inactive)
AP2A2 isoform 2 (UniProt O94973)	0.009 (inactive)
ATOX1 (UniProt O00244)	0.471 (active)
ATP6V0A1 isoform 3 (UniProt Q93050)	0.021 (inactive)
ALG3 (UniProt Q92685)	0.109 (inactive)
APOH (UniProt P02749)	0.03 (inactive)
ATP12A isoform 2 (UniProt P54707)	-0.034 (inactive)
AGPS (UniProt O00116)	0.074 (inactive)
ATP1A1 (UniProt P05023)	0.09 (inactive)
BZW2 (UniProt Q9Y6E2)	-0.029 (inactive)
ACIN1 (UniProt Q9UKV3)	0.019 (inactive)
BMP2K (UniProt Q9NSY1)	0.032 (inactive)
AIFM2 (UniProt Q9BRQ8)	-0.019 (inactive)
ATP1B3 (UniProt P54709)	0.082 (inactive)
BECN1 (UniProt Q14457)	0.094 (inactive)

Target	log2 fold change
ATP6V1H (UniProt Q9UI12)	0.035 (inactive)
ATAD3B (UniProt Q5T9A4)	-0.035 (inactive)
ADRM1 (UniProt Q16186)	0.088 (inactive)
BRD3 (UniProt Q15059)	0.027 (inactive)
ASNS (UniProt P08243)	0.027 (inactive)
AGPAT3 isoform 3 (UniProt Q9NRZ7)	-0.083 (inactive)
BUB1B isoform 3 (UniProt O60566)	0.038 (inactive)
ARMC8 (UniProt Q8IUR7)	0.056 (inactive)
BCAP29 isoform 2 (UniProt Q9UHQ4)	-0.033 (inactive)
ATG4B isoform 2 (UniProt Q9Y4P1)	-0.003 (inactive)
BST2 (UniProt Q10589)	-0.064 (inactive)
AKAP8 (UniProt O43823)	0.026 (inactive)
BZW1 isoform 3 (UniProt Q7L1Q6)	0.033 (inactive)
ANKRD29 (UniProt Q8N6D5)	0.339 (inactive)
AGPAT5 (UniProt Q9NUQ2)	-0.043 (inactive)
ASH2L (UniProt Q9UBL3)	0.019 (inactive)
AGPAT1 (UniProt Q99943)	-0.004 (inactive)
